# High-throughput results (PubChem BioAssay)
# A selection: hits, their analogues and other compounds. The true share with any hit is near 19%.
# DT40 TDP1 CPT = growth inhibition of DT40 Tdp1-/-;hTDP1 cells with camptothecin (screen for TDP1 inhibitors). Potency, µM (titrated, usually from 46.2 µM), for inactives: top-dose activity change, negative = growth inhibition, usual class: inhibitors. chicken DT40 Tdp1-/-;hTDP1 cells + 20 nM CPT, ATP luminescence, 48 h. AID 686979. 420,000 tested, 12% active; also: potency is read from the fitted curve at half-maximal effect; nearly all actives have a fitted effect of over 55% in size
#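 Cell growth measured by CellTiter-Glo luminescence after a minimum 48 h, 37 C compound exposure with 20 nM CPT in Tdp1-knockout DT40 cells stably expressing hTDP1, seeded 400/well; qHTS titration format.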
# TDP1 cell noCPT = qHTS for Inhibitors of human tyrosyl-DNA phosphodiesterase 1 (TDP1): qHTS in cells in absence of CPT; DT40 Tdp1-/- hTDP1 cells, no CPT, ATP luminescence, 48 h; Potency, µM (highest dose often 46.2 µM), for the others: top-dose activity change, negative = growth inhibition, hits mostly inhibitors; 420,000 tested, 15% active; AID 686978, 2013; also: potency is read from the fitted curve at half-maximal effect; nearly all actives have a fitted effect of over 55% in size
#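 Stably hTDP1-transfected Tdp1-null chicken DT40 cells were treated with library compounds minus camptothecin and grown for at least 48 hr at 37 °C, after which cellular ATP was quantified by luminescence.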
# HT1080 IDH1KD tx = kills HT-1080 cells with IDH1 knockdown. HT-1080 IDH1 knockdown viability, ATP luminescence, 48 h. Potency, µM (top dose mostly 46.1 µM), without a hit: top-dose activity, negative = toxicity, actives largely listed as cytotoxic. 360,000 tested, 2% active. AID 686971;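 also: potency is read from the fitted curve at half-maximal effect; 0% = DMSO wells and -100% = cell-free medium wells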
#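 HT-1080-IDH1KD cells (IDH1 knocked down), 750/well in RPMI with 5% FBS, treated with compound 48 h at 37 degrees C. Viability by CellTiter-Glo luminescence, normalised to DMSO and no-cell wells; concentration-response curves classed.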
# ELG1 repair inh = blocks ELG1-dependent DNA repair in HEK293T cells | AID 504467 | Potency, µM (series often up to 46.1 µM), without a hit: top-dose activity change, negative = inhibition, hits mostly inhibitors | 330,000 tested, 2.3% active | HEK293T ELG1-luciferase reporter, luminescence, 16 h; DNA damage induced by 5-fluorouridine; also: potency is read from the fitted curve at half-maximal effect; nearly all actives have a fitted effect of over 55% in size
#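 Overnight (16 hr) co-exposure of 2,000 cells/well to 5-fluorouridine and compound at 37 °C preceded detection. Luciferase was quantified via ONE-Glo luminescence; loss of signal denotes inhibition.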
# IL-1B inflam inh = inflammasome signaling inhibition, IL-1 beta readout | THP-1 LPS/ATP IL-1B secretion, AlphaLISA, 16 h; stronger effect = lower value | activity change, % at 57.5 µM | 360,000 tested, 4.7% active; in the data active = activity change below about -50%; inconclusive = mostly about -30% to -49%
#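 THP-1 cells pretreated 1 hr with compounds (up to 57.5 uM final), then stimulated with LPS (250 ng/mL final) plus ATP (1.25 mM final); secreted IL-1B measured by AlphaLISA after 16 hr, decreased signal indicating inhibition.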
# HT1080-NT tox = kills 2HG-producing HT-1080-NT fibrosarcoma cells. HT-1080-NT fibrosarcoma viability, CellTiter-Glo ATP luminescence, 48 h. Potency, µM (series often up to 46.1 µM), inactives show at the highest dose activity, negative = less viability, actives largely listed as cytotoxic. 360,000 tested, 1.6% active;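 also: NT is the 2HG producing partner of a matched IDH1 knockdown line; potency is read from the fitted curve at half-maximal effect; 0% = DMSO-treated cells and -100% = media-only wells without cells; nearly all actives have a fitted effect of over 55% in size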
#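 Read-out is CellTiter-Glo luminescence after 10 minutes at room temperature, following 48 hours' compound treatment of HT-1080-NT cells (750 cells/well, RPMI, 5% FBS, 37 degrees C).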
# Numbers without * were called inactive; i = inactive; ? = inconclusive; · = no result shown; ! = a repeat was not active; [ ] = dose if it differs, or a comment. Unless noted, calls follow the shape of the dose curve; as a rule, active = well fitted curve in the direction sought with a large enough effect; inconclusive = small, poorly fitted or top-dose-only effect, or another doubt; inactive = no such curve, though single readings can be large; an effect the other way counts as inactive or inconclusive. Unless noted, % is scaled to controls: 0 for no effect and ±100 for the full control effect.
SMILES,DT40 TDP1 CPT,TDP1 cell noCPT,HT1080 IDH1KD tx,ELG1 repair inh,IL-1B inflam inh,HT1080-NT tox
CCn1c(COc2ccc(Cl)cc2)nnc1SCc1ccc(C#N)cc1,-2%,?,-2%,?,?,-3%
C/C(=N\NC(=O)c1ccc2ccccc2c1)c1cccs1,?,-5%,2%,?,-20,15%
CC(C)Cn1c(=O)c2ccccc2n2c(CCC(=O)NC(C)c3ccccc3)nnc12 (stereo unspecified),6%,-2%,·,·,·,·
CC[C@]12CCCN3CCc4c(n(c5ccccc45)C(=O)C1)[C@H]32,11µM*,9.4µM*,·,·,·,·
O=C(Nc1cc2c(cc1C(=O)c1ccccc1Br)OCCO2)c1cccc(Cl)c1,-1%,-12%,·,·,·,·
COc1ccc(NC(=O)COc2ccccc2Cc2ccccc2)cc1S(=O)(=O)N1CCOCC1,?,?,-2%,?,-10,-3%
CN(C)c1ccc(C(=C2C=CC(=[N+](C)C)C=C2)c2ccccc2)cc1,0.84µM*,0.6µM*,·,·,·,·
CCOC(=O)C1CCN(CC(C)(C)NS(=O)(=O)c2ccc(C)cc2)CC1,1%,-25%,-3%,?,6,-16%
Cc1cc(C(O)c2ncc(-c3ccc(Oc4ccccc4)cc3)[nH]2)ccc1F (stereo unspecified),18µM*,?,10µM*,·,-53*,18µM*
CCCCCCCCNS(=O)(=O)CCNCc1ccc(OC)cc1,?,?,?,·,-61*,-25%
Cc1ccc(C(=O)NCCn2cc(SCC(=O)Nc3cc(C)on3)c3ccccc32)cc1,?,?,-1%,?,0,0%
Oc1ccc(C[C@H]2CN([C@@H](Cc3ccccc3)CN3CCCC3CN3C(=S)NC[C@@H]3Cc3ccccc3)C(=S)N2CCc2ccccc2)cc1 (stereo partly specified),21µM*,16µM*,6%,·,9,-7%
O=C1c2[nH]nc(-c3ccc(Br)cc3)c2C(c2cccc(O)c2)N1c1ccc(Cl)cc1 (stereo unspecified),?,23µM*,·,·,·,·
c1ccc(COc2ncnc3c2ncn3CCCN2CCN(Cc3cccc4ccccc34)CC2)cc1,?,9.2µM*,?,·,-4,16µM*
COc1ccc(CCNC(=O)CCc2cn(Cc3ccccc3Cl)c3ccccc23)c(OC)c1,?,16µM*,·,·,·,·
Cc1ccc2[nH]c3c(=O)n(CC(=O)N4CCN(C)CC4)ncc3c2c1,1%,11%,3%,21%,2,-1%
Cc1c(CNCCCc2ccccc2)c(C(=O)O)c(C)n1Cc1cccc(Cl)c1,?,21µM*,·,·,·,·
C=CCOc1ccc(Br)cc1CNC(C)(C)CO,-2%,-13%,11%,18%,-7,-7%
CC1(C(=O)N2CC3(CC(c4cccc(NC(=O)COc5ccc(Cl)cc5)c4)=NO3)C[C@@H]2C(N)=O)CC1 (stereo partly specified),13µM*,15µM*,2%,?,?,1%
Cc1ccnc(NC(=O)c2ccc(Cl)c(NC(=O)c3ccccc3C)c2)c1,?,?,-8%,?,12,-12%
CCN(CC)S(=O)(=O)c1ccc(N2CCN(S(=O)(=O)c3ccccc3)CC2)nc1,-14%,?,?,?,0,-24%
Cc1ccc(-n2ncc3c(Nc4ccc5c(c4)OCCO5)ncnc32)cc1Cl,?,23µM*,·,·,·,·
Cc1cc(C)cc(NC(=O)c2cc(S(=O)(=O)NCc3ccco3)ccc2F)c1,?,11µM*,?,-5%,?,?
Cc1ccc2oc(=O)c3cc(C(=O)NCCN4CCN(C)CC4)sc3c2c1,23µM*,?,27%,-17%,-5,8%
O=C(CN1C(=O)C2C3C=CC(C3)C2C1=O)NCCc1ccccc1 (stereo unspecified),12µM*,23µM*,20%,?,0,8%
SMILES,DT40 TDP1 CPT,TDP1 cell noCPT,HT1080 IDH1KD tx,ELG1 repair inh,IL-1B inflam inh,HT1080-NT tox
CCc1cccc(NC(=O)COC(=O)c2cn(CC)c3nc(C)ccc3c2=O)c1,-11%,?,·,·,·,·
Cc1ccc(C(=O)CCC(=O)OCC(=O)NNC(=O)c2ccccc2Cl)cc1,10%,13%,13%,7%,-6,10%
Cc1cc(C)cc(NC(=O)C2CCN(S(=O)(=O)c3cccc(-c4noc(C)n4)c3)CC2)c1,16µM*,21µM*,·,·,·,·
CCC(=O)N1CCc2cc(S(=O)(=O)CCC(=O)N3CCN(c4ccc(C(C)=O)cc4)CC3)ccc21,18µM*,7.3µM*,13%,?,2,16%
COc1ccc(NC(=O)CN(C)C(=O)c2cc(CN3C(=O)c4ccccc4C3=O)ccc2OC)cc1,-3%,-14%,9%,-11%,-6,9%
CN(C)CCNC(=O)c1coc(=O)c(Br)c1,2.3µM*,5.8µM*,-4%,?,-10,-2%
Nc1nc(Nc2ccccc2)nc(NC2CCCCC2)c1[N+](=O)[O-],13µM*,?,?,?,-88*,?
CCOP(=O)(OCC)C(Nc1ccccc1)c1cccnc1 (stereo unspecified),6%,-13%,15%,?,19,0%
CCCCN(C(=O)c1ccc(S(=O)(=O)N2CCCCC2)cc1)C1CCS(=O)(=O)C1 (stereo unspecified),?,-23%,-5%,?,-1,-13%
OC(CNC1CCCc2ccccc21)COc1c(Cl)cccc1Cl (stereo unspecified),?,?,?,-28%,-101*,-20%
